Several values for one entry are separate records, joined by “and”; a condition that tells them apart may be missing. Equal entries are not always repeated. Inconclusive results are not listed. A structure can be active in one record and inactive in another. Activity calls are given as the source filed them. The calls were made as follows, unless noted: active = hit-call score of the fitted dose curve at least 0.9, where 1 is the maximum; inactive = score below 0.9.
Legend:
[1] = read-out: E-selectin (Homo sapiens) (UniProt P16581); assay: BSK_SAg_Eselectin: BioMAP Diversity Plus: SAg Assay for Eselectin Biomarker Activity (AID 2283091); settings: primary human HUVEC with PBMC; actives raise or lower the signal
Outline: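 HUVEC co-cultured with PBMC, compound dosed then read at 24 h; E-selectin measured by ELISA. Activity fitted bidirectionally against DMSO as negative control and baseline.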

[2] = read-out: Monokine induced gamma interferon (MIG), CXCL9 (gene 4283); assay: BSK_SAg_MIG: BioMAP Diversity Plus: SAg Assay for Monokine induced gamma interferon (MIG) Biomarker Activity (AID 2283092); settings: primary human HUVEC with PBMC; actives raise or lower the signal
Outline: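 Endothelial cells and PBMC were co-cultured, exposed to test chemicals, and sampled 24 h later. MIG was measured by ELISA, and responses were fitted in both directions relative to DMSO.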

[3] = BSK_SAg_PBMCCytotoxicity: PBMC Cytotoxicity Assessment in the BioMAP Diversity Plus: SAg Assay (AID 2283093); settings: primary human HUVEC with PBMC;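 also: PBMC viability measured as Alamar Blue reduction fluorescence at 546/580 nm; fitted both ways against DMSO so a hit may be loss or gain of signal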;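 as to AC50: PBMC superantigen activated with SEB plus TSST-1 one hour after compound addition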
Outline: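 Alamar Blue reduction (6 h, 546/580 nm) reports PBMC cytotoxicity after 90 h superantigen activation (SEB, TSST-1; 20 ng/mL final each) with 1 h compound pre-treatment. Gain or loss of signal fitted versus DMSO.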

[4] = read-out: Interleukin-8 (IL8), CXCL8 (gene 3576); assay: BSK_SAg_IL8: BioMAP Diversity Plus: SAg Assay for Interleukin-8 (IL8) Biomarker Activity (AID 2283094); settings: primary human HUVEC with PBMC; actives raise or lower the signal
Outline: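 Primary human endothelial cells with PBMC, exposed 24 h; IL-8 determined by ELISA, analysed bidirectionally relative to DMSO.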

[5] = BSK_SAg_Proliferation: Cell Proliferation Assessment in the BioMAP Diversity Plus: SAg Assay (AID 2283095); settings: primary human HUVEC with PBMC;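 also: relative cell number as total protein by SRB absorbance in sub-confluent culture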
Outline: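 A human primary co-culture of umbilical vein endothelium and blood mononuclear cells receives compound; relative cell number is quantified at 96 h by SRB staining and 560 nm absorbance, with DMSO-referenced bidirectional curve fitting.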

[6] = BSK_SAg_SRB: Viability Assessment in the BioMAP Diversity Plus: SAg Assay (AID 2283096); settings: primary human HUVEC with PBMC;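 also: cells read one day after compound addition; hits may be either gain or loss of signal compared with DMSO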
Outline: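 This overt-cytotoxicity endpoint quantifies protein in human endothelial/PBMC co-cultures at 24 h using SRB absorbance (560 nm) after trichloroacetic acid fixation. Values reflect signal change from the DMSO negative control, fitted bidirectionally.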

[7] = target: human CYP2B6, CYP2B6 (gene 1555) (UniProt P20813); assay: NVS_ADME_hCYP2B6: NovaScreen (NVS) CYP450-related Enzyme Activity (ADME) Assay for human CYP2B6 (AID 2283101; active = hit-call score of the fitted dose curve at least 0.9, where 1 is the maximum)
Description: NVS_ADME_hCYP2B6 is a biochemical, single-readout assay that uses extracted gene-proteins in a cell-free assay. Measurements were taken 1 hour after chemical dosing in a 96-well plate.NVS_ADME_hCYP2B6 is one of one assay component(s) measured or calculated from the NVS_ADME_hCYP2B6 assay. It is designed to make measurements of enzyme activity, a form of enzyme reporter, as detected with fluorescence intensity signals by Fluorescence technology.Data from the assay component NVS_ADME_hCYP2B6 was analyzed into 1 assay endpoint. This assay endpoint, NVS_ADME_hCYP2B6, was analyzed in the positive analysis fitting direction relative to Acetonitrile as the negative control and baseline of activity. Using a type of enzyme reporter, loss-of-signal activity can be used to understand changes in the enzymatic activity as they relate to the gene CYP2B6. Furthermore, this assay endpoint can be referred to as a primary readout, because this assay has produced multiple assay endpoints where this one serves a enzymatic activity function. To generalize the intended target to other relatable targets, this assay endpoint is annotated to the cyp intended target family, where the subfamily is xenobiotic metabolism.
Binding assays used specific radioligands (tritiated, iodinated) with non-radioactive competitive displacement ligands in agonist or antagonist protocols (as indicated) and various reference compounds and inhibitors to titrate specific binding to receptors and transporters. Most enzyme assays (CYPs, kinases, phosphatases, proteases, HDACs) used recombinant protein and specific substrates (fluorescence mostly, some colorimetric and radioactive) and inhibitors, followed by a biochemical separation of substrate and product. All assays for the biochemical HTS were initially run in duplicate at a single concentration (10 uM for CYP450 assays and 25 uM for all others). […] Each assay was run with positive and negative controls, and concurrent controls on every plate. The follow-up (secondary) screen tested active chemical-pairs in concentration series, as well as a few additional assays not tested in the primary screen, some selected negative inactives, and several cases re-run in the concentration series for confirmatory purposes.

[8] = target: human CYP2A6, CYP2A6 (gene 1548) (UniProt P11509); assay: NVS_ADME_hCYP2A6: NovaScreen (NVS) CYP450-related Enzyme Activity (ADME) Assay for human CYP2A6 (AID 2283099; active = hit-call score of the fitted dose curve at least 0.9, where 1 is the maximum)
Outline: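 Cell-free fluorescence readout of recombinant human CYP2A6 expressed in insect cells, read 0.5 h after dosing; loss of signal versus acetonitrile negative control. Primary screen in duplicate at 10 uM; actives re-run in concentration-response up to 20 uM.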

[9] = target: human CYP1A1, CYP1A1 (gene 1543) (UniProt P04798); assay: NVS_ADME_hCYP1A1: NovaScreen (NVS) CYP450-related Enzyme Activity (ADME) Assay for human CYP1A1 (AID 2283100; active = hit-call score of the fitted dose curve at least 0.9, where 1 is the maximum)
Outline: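 Cell-free fluorescence assay of recombinant human CYP1A1 activity with a specific substrate, read 1 h after dosing. Compounds were screened in duplicate at 10 uM, then hits tested in concentration-response up to 20 uM; acetonitrile served as baseline.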

Measured: AC50

Sequence of human CYP2B6, CYP2B6 (gene 1555) (P20813 whole entry, looked up): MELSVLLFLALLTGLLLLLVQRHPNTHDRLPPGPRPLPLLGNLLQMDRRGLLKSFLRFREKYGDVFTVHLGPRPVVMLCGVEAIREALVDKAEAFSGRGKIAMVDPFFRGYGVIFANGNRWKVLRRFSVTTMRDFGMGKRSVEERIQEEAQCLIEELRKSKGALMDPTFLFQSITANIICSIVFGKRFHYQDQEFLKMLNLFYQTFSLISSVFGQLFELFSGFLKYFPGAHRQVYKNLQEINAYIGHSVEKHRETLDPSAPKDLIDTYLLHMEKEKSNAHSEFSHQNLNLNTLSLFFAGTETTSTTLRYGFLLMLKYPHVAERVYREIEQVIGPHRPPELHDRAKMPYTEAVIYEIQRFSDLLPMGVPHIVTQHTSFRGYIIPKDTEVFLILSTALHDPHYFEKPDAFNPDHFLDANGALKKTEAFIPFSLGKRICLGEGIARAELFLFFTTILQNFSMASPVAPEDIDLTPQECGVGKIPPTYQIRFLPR
Sequence of E-selectin (Homo sapiens) (P16581 whole entry, looked up): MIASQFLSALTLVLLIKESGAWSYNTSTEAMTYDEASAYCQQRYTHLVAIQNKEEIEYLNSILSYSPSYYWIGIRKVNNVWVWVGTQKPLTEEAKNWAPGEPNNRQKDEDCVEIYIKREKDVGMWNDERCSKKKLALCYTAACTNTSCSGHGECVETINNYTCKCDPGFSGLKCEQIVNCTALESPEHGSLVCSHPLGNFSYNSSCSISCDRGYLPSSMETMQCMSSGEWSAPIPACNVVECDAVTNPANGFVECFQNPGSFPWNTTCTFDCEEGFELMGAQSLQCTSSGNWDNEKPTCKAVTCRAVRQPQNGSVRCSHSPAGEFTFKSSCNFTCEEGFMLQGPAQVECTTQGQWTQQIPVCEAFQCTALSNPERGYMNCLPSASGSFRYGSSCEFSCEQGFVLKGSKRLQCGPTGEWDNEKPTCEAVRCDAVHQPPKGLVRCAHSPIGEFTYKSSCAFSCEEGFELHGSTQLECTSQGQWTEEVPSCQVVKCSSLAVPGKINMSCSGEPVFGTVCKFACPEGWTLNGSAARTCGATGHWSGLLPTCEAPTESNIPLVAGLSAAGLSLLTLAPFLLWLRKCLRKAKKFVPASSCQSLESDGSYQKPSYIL
Sequence of human CYP1A1, CYP1A1 (gene 1543) (P04798 whole entry, looked up): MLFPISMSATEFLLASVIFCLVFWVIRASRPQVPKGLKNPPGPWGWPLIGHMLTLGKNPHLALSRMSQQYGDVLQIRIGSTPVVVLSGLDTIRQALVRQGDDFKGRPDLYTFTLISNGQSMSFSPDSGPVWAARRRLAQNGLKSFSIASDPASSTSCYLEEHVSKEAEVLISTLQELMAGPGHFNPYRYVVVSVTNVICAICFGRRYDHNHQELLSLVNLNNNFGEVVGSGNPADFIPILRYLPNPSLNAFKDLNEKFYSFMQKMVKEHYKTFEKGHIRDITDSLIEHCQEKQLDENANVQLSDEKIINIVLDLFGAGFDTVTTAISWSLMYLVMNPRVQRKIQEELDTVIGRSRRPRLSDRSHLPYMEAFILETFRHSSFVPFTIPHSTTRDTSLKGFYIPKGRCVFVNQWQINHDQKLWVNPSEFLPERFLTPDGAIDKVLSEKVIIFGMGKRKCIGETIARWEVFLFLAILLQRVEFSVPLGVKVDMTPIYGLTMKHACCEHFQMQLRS
Sequence of human CYP2A6, CYP2A6 (gene 1548) (P11509 whole entry, looked up): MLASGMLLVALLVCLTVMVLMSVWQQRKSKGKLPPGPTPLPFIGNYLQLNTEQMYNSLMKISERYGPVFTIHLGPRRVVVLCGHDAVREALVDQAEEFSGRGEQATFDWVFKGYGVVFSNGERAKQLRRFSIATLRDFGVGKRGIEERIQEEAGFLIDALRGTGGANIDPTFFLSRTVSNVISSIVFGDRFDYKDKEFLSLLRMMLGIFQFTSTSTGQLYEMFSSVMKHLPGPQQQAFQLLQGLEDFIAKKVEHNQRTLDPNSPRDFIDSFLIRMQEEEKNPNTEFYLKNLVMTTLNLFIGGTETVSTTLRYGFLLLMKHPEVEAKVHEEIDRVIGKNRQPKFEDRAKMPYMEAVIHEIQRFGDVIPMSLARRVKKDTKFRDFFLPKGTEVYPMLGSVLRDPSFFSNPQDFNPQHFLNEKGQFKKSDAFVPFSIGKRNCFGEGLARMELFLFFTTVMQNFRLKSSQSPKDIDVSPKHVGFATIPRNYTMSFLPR

CCN1CCC2(CC1)COc1cc3c(cc12)N(C(=O)c1ccc(-c2ccc(-c4nnc(C)o4)cc2C)cc1)CC3
active: [1] 13.3 µM | [2] 30.8 µM | [3] 12.6 µM | [4] 12.3 µM | [5] 6.95 µM

COC(=O)c1sccc1S(=O)(=O)NC(=O)Nc1nc(C)nc(OC)n1
inactive: [2] | [3] | [4] | [5]

Nc1ccc(-c2ccc(N)c(Cl)c2)cc1Cl
inactive: [1] | [2] | [3] | [4] | [5]

O=[N+]([O-])c1ccc2c3c(cccc13)CC2
inactive: [1] | [2] | [3] | [4] | [5]

ClC(Cl)=C(Cl)C(Cl)=C(Cl)Cl
inactive: [1] | [2] | [4] | [6]
active: [3] 33.1 µM | [5] 31.7 µM

ClCC(Cl)CCl
inactive: [2] | [3] | [4] | [5]

O=Cc1cccc(Oc2ccccc2)c1
not listed: [7] | [8] | [9]
inactive: all other assays above

CCCCCCCCC(=O)NCc1ccc(O)c(OC)c1
not listed: [7] | [8] | [9]
inactive: all other assays above

Oc1c(I)cc(I)cc1I
inactive: [3]
active: [1] 14.7 µM | [2] 34.2 µM | [4] 34.3 µM | [5] 31.9 µM | [6] 20 µM

Oc1ccc(-c2ccccc2)cc1
not listed: [7] | [8] | [9]
inactive: all other assays above

O=C1C2(Cl)C3(Cl)C4(Cl)C(Cl)(Cl)C5(Cl)C3(Cl)C1(Cl)C5(Cl)C24Cl (stereo unspecified)
active: [1] 19.3 µM | [2] 10.6 µM | [3] 5.7 µM | [4] 26.2 µM | [5] 4.64 µM | [7] 2.02 µM and 4.09 µM and 1.02 µM

CCC(C)(C)c1ccc(O)c(C(C)(C)CC)c1
active: [1] 9.83 µM | [2] 20.8 µM | [3] 9.42 µM | [4] 9.58 µM | [5] 7.43 µM | [6] 14.6 µM

CCOP(=S)(OCC)Oc1ccc(S(C)=O)cc1 (stereo unspecified)
inactive: [1] | [2] | [3] | [4] | [5]

CCOC(=O)/C=C(C)/C=C/C[C@@H](C)CCCC(C)C
inactive: [2]
active: [1] 22.4 µM | [3] 26.4 µM | [4] 20 µM | [5] 31.5 µM | [6] 33.1 µM

CCOP(=S)(OCC)SCSP(=S)(OCC)OCC
inactive: [2] | [3] | [4] | [7]
active: [1] 15.2 µM | [5] 20 µM

C[C@]12CCC(=O)C[C@@H]1CC[C@@H]1[C@@H]2CC[C@]2(C)[C@@H](O)CC[C@@H]12
inactive: [2] | [3] | [4] | [5]

C[C@@H]1C[C@@H]([C@H](O)CC2CC(=O)NC(=O)C2)C(=O)[C@@H](C)C1
active: [2] 13 µM | [3] 4.6 µM | [4] 1.4 µM | [5] 3.82 µM

O=C(O)C(F)(F)C(F)(F)C(F)(F)C(F)(F)C(F)(F)C(F)(F)C(F)(F)C(F)(F)C(F)(F)C(F)(F)F
active: [2] 34.9 µM | [3] 31.5 µM | [4] 26.8 µM | [5] 32.8 µM
inactive: [2] | [3] | [4] | [5]

C=C(C)C(=O)[O][Sn]([CH2]CCC)([CH2]CCC)[CH2]CCC
active: [1] 0.147 µM | [2] 0.148 µM | [3] 0.236 µM | [4] 0.31 µM | [5] 0.188 µM

Nc1cccc2ccccc12
inactive: [1] | [2] | [3] | [4] | [5]

CC(C)(OO)c1ccccc1
inactive: [1] | [2] | [3] | [4] | [5]

NC(=S)Nc1ccccc1
inactive: [2] | [3] | [4] | [5]

CCCCC(CC)CO[N+](=O)[O-] (stereo unspecified)
not listed: [7] | [8] | [9]
inactive: all other assays above

C=CC(=O)OCCCCCC(C)C
not listed: [7] | [8] | [9]
inactive: all other assays above

NC(=O)O
not listed: [7] | [8] | [9]
inactive: all other assays above

COP(=S)(OC)Oc1ccc(S(=O)(=O)N(C)C)cc1
not listed: [7] | [8] | [9]
inactive: all other assays above

COC[C@H](C)N(C(=O)CCl)c1c(C)csc1C
inactive: [1] | [2] | [3] | [4] | [5]

CC(C)(c1ccccc1)c1ccc(O)c(C(C)(C)c2ccccc2)c1
active: [1] 11.9 µM | [2] 11.4 µM | [3] 8.97 µM | [4] 11.4 µM | [5] 6 µM

COc1cc(-c2ccc(N)c(OC)c2)ccc1N
active: [1] 11.8 µM | [4] 7.64 µM | [5] 11.8 µM | [9] 3.13 µM and 3.48 µM | [7] 6.76 µM and 3.92 µM
inactive: [2] | [3] | [4] | [5] | [8]
